Bioassay records from PubChem.
TDP1 cell CPT = DT40-hTDP1 cell growth loss with CPT. chicken DT40 Tdp1-/-;hTDP1 cells + 20 nM CPT, ATP luminescence, 48 h. hit rate 12% among 420,000. AID 686979. Potency, µM (titrated, usually from 46.2 µM), actives largely listed as inhibitors; also: nearly all actives have a fitted effect of over 55% in size
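Chicken DT40 Tdp1-/- cells stably complemented with human TDP1 were seeded at 400 cells/well in medium containing 20 nM camptothecin, exposed to pin-transferred compounds, and grown at 37 °C for at least 48 hr. Viability was read as ATP luminescence.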
TDP1 block = blocks human tyrosyl-DNA phosphodiesterase 1. AID 485290. hit rate 0.28% among 350,000. recombinant TDP1, AlphaScreen DNA substrate cleavage. Potency, µM (top dose mostly 130 µM), usual class: inhibitors; also: nearly all actives have a fitted effect of over 40% in size
Target sequence (Q9NUW8 whole entry, looked up): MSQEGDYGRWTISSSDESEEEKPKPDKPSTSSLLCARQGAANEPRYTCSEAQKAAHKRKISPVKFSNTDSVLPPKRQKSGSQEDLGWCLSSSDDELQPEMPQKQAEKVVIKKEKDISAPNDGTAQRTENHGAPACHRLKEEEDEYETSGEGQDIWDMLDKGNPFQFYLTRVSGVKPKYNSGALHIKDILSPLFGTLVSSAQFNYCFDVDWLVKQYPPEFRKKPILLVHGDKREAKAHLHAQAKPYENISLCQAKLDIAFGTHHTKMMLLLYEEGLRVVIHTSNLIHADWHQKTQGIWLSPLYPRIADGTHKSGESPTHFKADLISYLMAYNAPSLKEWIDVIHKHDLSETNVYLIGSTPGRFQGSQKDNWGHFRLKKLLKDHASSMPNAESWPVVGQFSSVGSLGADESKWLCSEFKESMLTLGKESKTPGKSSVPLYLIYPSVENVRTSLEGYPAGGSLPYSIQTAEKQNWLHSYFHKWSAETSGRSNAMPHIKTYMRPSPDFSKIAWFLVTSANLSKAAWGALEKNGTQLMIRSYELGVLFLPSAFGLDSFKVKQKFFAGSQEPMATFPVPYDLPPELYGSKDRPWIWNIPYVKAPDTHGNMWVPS
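Enzyme-compound mixtures sat 15 min at room temperature, followed by a 5 min reaction with 15 nM final substrate and 10 min with AlphaScreen beads. Recombinant human Tdp1 was used at 1 nM final.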
IL-1B inflam inh = blocks inflammasome-driven IL-1 beta release; THP-1 LPS/ATP IL-1B secretion, AlphaLISA, 16 h; active compounds read low; activity change, % at 57.5 µM; hit rate 4.7% among 360,000; AID 743279; in the data active = activity change below about -50%; inconclusive = mostly about -30% to -49%
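Secreted IL-1B measured by AlphaLISA bead assay after 16 h compound exposure of THP-1 cells; compounds (final up to 57.5 uM) added 1 h before LPS (250 ng/mL) and ATP (1.25 mM) stimulation; lower signal means less secretion.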
TGFb inhibitor = TGF-b pathway inhibition. Potency, µM (highest dose often 46.1 µM), actives largely listed as inhibitors. hit rate 1.2% among 410,000. HepG2 CAGA-GFP TGF-b/SMAD3 reporter, GFP fluorescence, 18 h; TGF-beta stimulated, 500 pg/mL final. AID 588855; also: nearly all actives have a fitted effect of over 65% in size
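TGF-beta reporter screen: HEPG2 CAGA-GFP, 1% FBS, 500 pg/mL TGF-beta final, 18 h; per-cell GFP summed per well; curves fitted and categorized by class.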
HepG2 tox = counter-screen for TGF-b inhibitors: cytotoxicity in HepG2 cells; HepG2 CAGA-GFP viability, ATP luminescence, 18 h; Potency, µM (doses to about 46.1 µM), hits mostly cytotoxic; hit rate 0.76% among 410,000; AID 588856
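CellTiter-Glo luminescence gave cytotoxicity after 18 hours at 37 degrees C. The cells were HepG2 CAGA-GFP in 1% FBS DMEM, stimulated with 500 pg/mL TGF-beta after compound addition. %Activity was normalised to no-cell wells (complete cell-killing) and DMSO (no toxicity), and curves were fitted and classified.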
DT40 TDP1 no CPT = qHTS for Inhibitors of human tyrosyl-DNA phosphodiesterase 1 (TDP1): qHTS in cells in absence of CPT | DT40 Tdp1-/- hTDP1 cells, no CPT, ATP luminescence, 48 h | Potency, µM (top dose mostly 46.2 µM), usual class: inhibitors | hit rate 15% among 420,000; also: nearly all actives have a fitted effect of over 55% in size
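Chicken DT40 Tdp1-/- cells stably complemented with human TDP1 were seeded at 400 cells/well with DMSO in place of 20 nM camptothecin. After compound pinning, cells grew at least 48 hr at 37 °C; viability read by CellTiter-Glo luminescence.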
A number is an active result; . = inactive; ? = inconclusive; / = no result given; ! = a repeat was not active; [ ] = dose if it differs, or a comment. Hits are enriched below; roughly 18% of the tested compounds scored in any of these assays. Unless noted, calls follow the shape of the dose curve; as a rule, active = well fitted curve in the direction sought with a large enough effect; inconclusive = small, poorly fitted or top-dose-only effect, or another doubt; inactive = no such curve, though single readings can be large; an effect the other way counts as inactive or inconclusive.

SMILES	TDP1 cell CPT	TDP1 block	IL-1B inflam inh	TGFb inhibitor	HepG2 tox	DT40 TDP1 no CPT
COc1cc(Br)c(CN2C(=O)NC3(CCCCCC3)C2=O)cc1OC	.	.	.	.	.	.
COc1ccc(NS(=O)(=O)c2cccc(C(=O)N3CCCCCCC3)c2)cc1	?	.	.	.	.	15µM
COc1ccc2nc3cc(Cl)ccc3c(Nc3ccc(O)c(CN4CCN(C)CC4)c3)c2c1	1.8µM	/	-114	11µM	.	1.5µM
Cc1ccc(NC(=O)/C(=C\c2cccc([N+](=O)[O-])c2)NC(=O)c2cccs2)cc1	.	.	.	.	.	.
O=C(O)c1ccc(C(=O)C(=O)c2ccccc2)cc1	.	.	.	.	.	.
O=c1oc2c(CN3CCOCC3)c(O)ccc2c2c1CCC2	.	.	.	.	.	.
O=C(NN=Cc1ccccc1C(=O)O)c1cccc(S(=O)(=O)Nc2cccc(C(F)(F)F)c2)c1	.	.	.	.	.	.
Nc1c(-c2ccccc2)cnn1-c1ccc(C(=O)O)cc1	.	.	.	.	.	.
Cc1c(C(=O)CN2CCN(c3ccccc3)CC2)c2ccccc2n1C	?	/	.	.	.	?
CCN(CC)c1ncc(C#N)c(N)n1	.	.	.	.	.	.
COc1cc(/C=C/C(=O)N2C(=O)c3cccc(N)c3C2=O)cc(OC)c1OC	5.8µM	.	.	.	.	29µM
COc1ccc(CNC(=O)C2(C)Cc3c(-c4ccc(N(C)C)cc4)ccnc3O2)cc1OC (stereo not drawn)	?	/	.	?	.	?
Cc1cc(C)nc(NC(=NCCc2c[nH]c3ccccc23)NC(=O)Nc2ccc(Cl)cc2)n1	23.1µM	.	.	.	.	23.1µM
CCOC(=O)C1(CCOc2ccccc2)CCN(Cc2cccc(OCCO)c2)CC1	?	/	.	.	.	?
COc1ccc(/C=C/C(=O)Nc2cc(S(=O)(=O)N3CCOCC3)ccc2OC)cc1	.	.	.	.	.	.
CC(C)c1onc(C(=O)Nc2ccc3c(c2)OCO3)c1[N+](=O)[O-]	?	/	.	.	.	18µM
COc1ccc(OCC(=O)Nc2ccc(O)c(-c3nc4ccccc4s3)c2)cc1	0.82µM	.[12.3 µM]	/	.	.	?
O=C(Nc1cccc(S(=O)(=O)NC2=NCCCCC2)c1)c1cc(-c2ccncc2)nc2ccccc12	?	.	?	.	.	23µM
COc1cccc(NC(=O)c2cc([N+](=O)[O-])ccc2NCc2cccnc2)c1	?	.	.	.	.	?
CCC(C(=O)NCCN1CCOCC1)n1c2ccccc2c2nc(=O)cc(C)n21 (stereo not drawn)	.	.	.	.	.	.
C[C@H]1CNC(=O)c2c(C(=O)N[C@@H](Cc3c[nH]c4ccccc34)C(=O)OC(C)(C)C)ncn21	.	/	.	.	.	.
COc1cccc(-c2nnc3sc(C4CCCCC4)nn23)c1	18µM	.	-93	?	.	21µM
O=C(NNC(=O)c1ccc(Br)s1)c1csc(N2CCOCC2)n1	.	.	.	.	.	.
CC(=O)c1ccc(NC(=O)C2CCC(CNS(=O)(=O)c3cccs3)CC2)cc1 (stereo not drawn)	.	.	/	.	.	.
CC1(C(=O)Nc2cccc(C(F)(F)F)c2)Cc2ccccc2C(=O)O1 (stereo not drawn)	.	.	/	.	.	.
SMILES	TDP1 cell CPT	TDP1 block	IL-1B inflam inh	TGFb inhibitor	HepG2 tox	DT40 TDP1 no CPT
COc1ccc(-c2cn(Cc3ccc(C(=O)c4ccccc4)cc3)nn2)cc1	2.1µM	/	.	10µM	.	7.3µM
O=C1CCCC2=C1C1(CCCC1)N=C(Nc1nc3ccccc3s1)N2	?	.	.	.	.	?
Cc1cc(O)ccc1-c1ccc2nncn2c1	16µM	/	.	.	.	.
COc1ccc(OC)c(/C=C/C(=O)OCC(=O)N2CCCC2)c1	.	.	.	.	.	.
COc1ccc(CCNC(=O)c2ccc3c(c2)N(Cc2cccc(Cl)c2)C(=O)c2ccccc2S3=O)cc1OC (stereo not drawn)	?	.	/	.	.	?
O=[N+]([O-])c1ccc(C[n+]2ccc(Cc3ccccc3)cc2)cc1	18µM	.	.	.	.	10µM
O=c1[nH]c2cc([N+](=O)[O-])cc([N+](=O)[O-])c2[nH]c1=O	/	.	/	/	/	/
O=C(Nc1cccc2ncccc12)c1ccc([N+](=O)[O-])o1	12µM	.	-93	13µM	13µM	16µM
O=C(OCC(=O)N1CCc2ccccc2C1)c1cc(=O)[nH]c2ccccc12	.	/	.	.	.	.
CCc1ccc(OCC(=O)NC(NC(=S)Nc2ccc(C)cc2C)C(Cl)(Cl)Cl)cc1 (stereo not drawn)	?	.	.	11µM	11µM	23µM
C=CCNc1nc2c(c(=O)[nH]c(=O)n2C)n1CCOc1ccccc1	.	/	.	.	.	?
COc1cc(C(=O)NC2CCCCCCC2)cc(OC)c1OC	.	/	.	.	.	?
Cc1ccc(/C=C/C(=O)OC(C)C(=O)Nc2ccc(Cl)cn2)o1 (stereo not drawn)	13µM	.	.	.	.	16.4µM
CCN(CC)c1ccc(NC(=O)C2COc3ccc(OC)cc3C2)c(C)c1 (stereo not drawn)	0.581µM	.	/	8.91µM	.	1.03µM
CCN1C(C)=C(C(=O)OC)C(c2ccccc2)N2C(=O)[C@@]3(C(=O)OC)O[C@@]12C1C(=O)N(c2ccccc2)C(=O)C13 (stereo partly drawn)	/	.[21 µM]	/	/	/	/
CCOC(=O)C1(Cc2ccccc2)CCN(Cc2cccc3nccnc23)CC1	?	.	-64.0	.	.	18.4µM
COc1ccc(NS(=O)(=O)c2cccc(C(=O)N3CCN(C(=O)c4ccco4)CC3)c2)cc1	9.2µM	.	.	.	.	.
C=C(C)c1cccc(C(C)(C)NC(=O)N2CCN(C/C=C/c3ccccc3)CC2)c1	23µM	.	?	.	.	23µM
CCc1c(C)sc2c1CCN(C(=O)Nc1ccccc1C(=O)OC)C2c1ccc(OC)cc1 (stereo not drawn)	?	.	/	.	.	?
C=CCc1ccccc1OCC(O)CN1CCN(c2ccc(C)cc2)CC1 (stereo not drawn)	?	.	?	?	.	?
O=C(c1ccccc1)N1CCN(C(=O)c2ccccc2)c2ccccc21	8.2µM	/	.	.	.	?
Nc1c(Cl)ncnc1Nc1ccc(C(=O)O)cc1	.	/	.	.	.	.
O=C1CCCCN1CC(=O)N1CCCC(Nc2ccc(F)c(F)c2)C1 (stereo not drawn)	21µM	.	.	.	.	?
CCc1ccc(CCOc2ccc(CC3SC(=O)NC3=O)cc2)nc1 (stereo not drawn)	21µM!	.	.	.	.	?
Cn1ncc(N=Cc2ccccc2)c1C(N)=O	.	.	.	.	.	.
COC(=O)c1cccc(C#CC(NP(=O)(c2ccccc2)c2ccccc2)c2ccccc2)c1 (stereo not drawn)	26µM	.	-64	?	.	?
